Experimental findings from PubChem BioAssay (Tox21) are described below.

Experiment [1] is described as follows: Caspase-3/7 induction in HepG2 cells by small molecules, qHTS assay (AID 1346978). Also: nearly all actives have a fitted effect of over 15% in size. The method, boiled down: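 Wild-type HepG2 cells, 2,000/well, settled 5 hr at 37 C and 5% CO2, then compound-treated for 17 hr; caspase-3/7 activity read by luminescent Caspase-Glo 3/7 after 30 min at room temperature.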
In general terms: In qHTS, concentration-response curves come from the screen itself.

Experiment [2] in a line: Caspase-3/7 induction in CHO-K1 cells by small molecules, qHTS cell viability counter screen (AID 1346979). Also: nearly all actives have a fitted effect of over 35% in size. Also: potency is read from the fitted curve at half-maximal effect. The method, boiled down: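 Following a 5hr settling period, CHO-K1 cells at 1,500 per well received DMSO-dissolved compounds. Cell viability was quantified 16hr later by CellTiter-Fluor fluorescence, measured after 1hr with reagent at 37C.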
Experiment [3] in a line: Caspase-3/7 induction in CHO-K1 cells by small molecules, qHTS assay (AID 1346980). Also: nearly all actives have a fitted effect of over 15% in size. The method, boiled down:
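Wild-type CHO-K1 cells exposed to compounds for 17hr at 37 C, 5% CO2. Caspase-3/7 activity then measured by Caspase-Glo 3/7 luminescence after 30min at room temperature.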

A short description of experiment [4]: Caspase-3/7 induction in HepG2 cells by small molecules, qHTS cell viability counter screen (AID 1346981). Also: series mostly up to about 92 µM; nearly all actives have a fitted effect of over 30% in size. The method, boiled down: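 Treatment of HepG2 cells with DMSO-delivered compounds ran 16 hr at 37 C following a 5-hr pre-incubation of 2,000 cells/well. CellTiter-Fluor fluorescence, read after 1 hr, served as the viability measure in a qHTS format.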
Experiment [5] addresses Nuclear receptor subfamily 1 group I member 2 (Homo sapiens) (UniProt O75469). As to the kind of experiment: Human pregnane X receptor (PXR) small molecule agonists, qHTS assay (AID 1346982). Also: nearly all actives have a fitted effect of over 35% in size. Also: potency is read from the fitted curve at half-maximal effect. The method, boiled down:
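Stable HepG2 line reporting PXR-mediated CYP3A4 expression via luciferase. Treatment: 24 hr with compounds in DMSO at 37 C. Detection: ONE-Glo luminescence.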

The target of experiment [6] is Acetylcholinesterase (Homo sapiens) (UniProt P22303). As to the kind of experiment: Acetylcholinesterase (AChE) small molecule antagonists: colormetric cell-based qHTS assay (AID 1347395; calls by dose curve; also: nearly all actives have a fitted effect of over 30% in size; also: potency is read from the fitted curve at half-maximal effect). The method, boiled down:
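After overnight attachment at 37 C, SH-SY5Y cells get 30 min compound exposure; detection cocktail (acetylthiocholine, DTNB) then incubates 90 min at 37 C, and absorbance reflects AChE-generated thiocholine.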

For experiment [7] the target is unchanged. As to the kind of experiment: Acetylcholinesterase (AChE) small molecule antagonists: enzyme-based qHTS assay (AID 1347397; calls by dose curve; also: nearly all actives have a fitted effect of over 55% in size; also: potency is read from the fitted curve at half-maximal effect). As to conditions: Potency: AChE enzyme activity inhibition. Put shortly: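 Colorimetric DTNB read-out of thiocholine released from acetylthiocholine by recombinant human AChE (50 mU/mL as dispensed). Compounds were preincubated 30 min at RT before substrate/DTNB addition, with a 10 min RT reaction.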

For experiment [8] the target is unchanged. Description: Acetylcholinesterase (AChE) small molecule antagonists: fluorescence cell-based qHTS assay (AID 1347398; calls by dose curve; also: nearly all actives have a fitted effect of over 50% in size; also: potency is read from the fitted curve at half-maximal effect). Particulars: Potency: AChE activity. Put shortly: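 SH-SY5Y, 2,000 cells/well, attached overnight; cmpd 30 min 37 C; acetylthiocholine/Thiolite Green cocktail 40 min RT; fluorescence Ex/Em 490/520 nm.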
Experiment [9] has the same target. As to the kind of experiment: Acetylcholinesterase (AChE) small molecule antagonists: enzyme-based qHTS assay with human liver microsomes (AID 1347399; calls by dose curve; also: nearly all actives have a fitted effect of over 60% in size; also: potency is read from the fitted curve at half-maximal effect). As to conditions: Potency: qHTS inhibition. The method, boiled down:
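Recombinant human AChE (50 mU/mL in the enzyme mix) and human liver microsomes (0.25 mg/mL final) were preincubated with compound and NADPH (0.25 mg/mL final) for 30 min at 37 C. Acetylthiocholine/DTNB was then added; thiocholine was read colorimetrically after 10 min at room temperature.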

The target in experiment [10] is Cytochrome P450 2D6 (Homo sapiens) (UniProt P10635). As to the kind of experiment: Cytochrome P450 Family 2 Subfamily D Member 6 (CYP2D6) small molecule antagonists: luciferase reporter qHTS assay (AID 1671196). Also: nearly all actives have a fitted effect of over 50% in size. Also: potency is read from the fitted curve at half-maximal effect. The method, boiled down:
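Chemicals tested for interference with CYP2D6 activity; proluciferin substrate, NADPH regeneration, 1 h at room temperature, luminescent detection.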

The target in experiment [11] is Cytochrome P450 2C19 (Homo sapiens) (UniProt P33261). Description: Cytochrome P450 Family 2 Subfamily C Member 19 (CYP2C19) small molecule antagonists: luciferase reporter qHTS assay (AID 1671197). Also: nearly all actives have a fitted effect of over 65% in size. Also: potency is read from the fitted curve at half-maximal effect. Put shortly:
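Compounds were tested on CYP2C19 activity via proluciferin conversion to luciferin. The 37C, 1 h reaction followed NADPH addition; detection reagent stopped it.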
Background: In a reporter assay the amount or activity of a reporter protein is the signal.

Experiment [12] deals with Cytochrome P450 2C9 (Homo sapiens) (UniProt P11712). Description: Cytochrome P450 Family 2 Subfamily C Member 9 (CYP2C9) small molecule antagonists: luciferase reporter qHTS assay (AID 1671198). Also: nearly all actives have a fitted effect of over 50% in size. Also: potency is read from the fitted curve at half-maximal effect. The method, boiled down:
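P450-Glo proluciferin substrate with CYP2C9 enzyme; 10 min RT preincubation, then NADPH regeneration 1 h at 37C; luciferin detection reagent 20 min RT, luminescence in relative luminescence units.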

Experiment [13] concerns the target Cytochrome P450 1A2 (Homo sapiens) (UniProt P05177). Description: Cytochrome P450 Family 1 Subfamily A Member 2 (CYP1A2) small molecule antagonists: luciferase reporter qHTS assay (AID 1671199). Also: nearly all actives have a fitted effect of over 50% in size. Also: potency is read from the fitted curve at half-maximal effect. Put shortly:
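Read-out is luminescence from luciferin detection reagent (20 min) proportional to CYP1A2 activity; compounds in DMSO preincubated 10 min with enzyme and proluciferin substrate, then NADPH regeneration solution, 1 h, room temperature.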

Experiment [14] has as its target Voltage-gated inwardly rectifying potassium channel KCNH2 (Homo sapiens) (UniProt Q12809). As to the kind of experiment: Human Ether-a-go-go-Related Gene (hERG) channel small molecule antagonists: fluorescence cell-based qHTS assay (AID 1671200). Also: nearly all actives have a fitted effect of over 50% in size. Also: potency is read from the fitted curve at half-maximal effect. Put shortly:
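In this thallium-flux screen, overnight-cultured U2OS cells bearing the channel are dye-loaded in darkness for an hour, rested 10 min at room temperature, and then monitored kinetically at 480/540 nm for two minutes post-stimulus.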

The target in experiment [15] is Cytochrome P450 3A4 (Homo sapiens) (UniProt P08684). Description: Cytochrome P450 Family 3 Subfamily A Member 4 (CYP3A4) small molecule antagonists: luciferase reporter qHTS assay (AID 1671201). Also: nearly all actives have a fitted effect of over 50% in size. Also: potency is read from the fitted curve at half-maximal effect. Put shortly: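 CYP3A4 activity was followed with a P450-Glo proluciferin substrate. Test compounds in DMSO were preincubated 10 min; NADPH regeneration then ran 1 h, and light output was read 20 min after detection reagent.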

Experiment [16] concerns the target Nuclear receptor subfamily 1 group I member 2 (Rattus norvegicus) (UniProt Q9R1A7). As to the kind of experiment: Rat pregnane X receptor (rPXR) activation by small molecules, qHTS assay (AID 1346983). Also: nearly all actives have a fitted effect of over 20% in size. As to conditions: rPXR luciferase reporter cells, One-Glo luminescence, 24 h; max activation: stronger effect = higher value. Put shortly: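 Cell-based rPXR activation assay: rPXR cells, 2,000 per well, rested 5hr at 37 C, then exposed to compounds in DMSO for 24 hr at 37 C. Luciferase activity read by One-Glo luminescence after 30 min at room temperature.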

Experiment [17] concerns the target Nuclear receptor subfamily 1 group I member 2 (Homo sapiens) (UniProt O75469). Description: CYP3A4 induction through human pregnane X receptor (PXR) by small molecules, qHTS assay (AID 1346984). Also: nearly all actives have a fitted effect of over 40% in size. Put shortly: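 After 24 h at 37C with compound, DPX-2 cells (HepG2, co-transfected PXR response element and CYP3A4 promoter-luciferase) got 3uM final P450-Glo Luciferin-IPA for 3 h; One-Glo luminescence followed.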

The target is the same in experiment [18]. Description: Human pregnane X receptor (PXR) activation by small molecules, qHTS assay (AID 1346985). Also: nearly all actives have a fitted effect of over 40% in size. Put shortly:
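DPX-2 cells (HepG2 co-transfected with a PXR response element and a CYP3A4-promoter luciferase construct) were seeded at 2,000 per well, rested 5 hr at 37C, then exposed to DMSO-dissolved compounds for 24 hr. Activation was read as luciferase luminescence.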

Unmarked numbers belong to inactive results. Inconclusive results are not listed. Calls of active or inactive are those of the source. Unless noted, calls follow the shape of the dose curve; as a rule, active = well fitted curve in the direction sought with a large enough effect in the repeat runs; inconclusive = weak or mixed curves; inactive = no such curve, though single readings can be large; an effect the other way counts as inactive or inconclusive.
% is scaled to controls: 0 for no effect and ±100 for the full control effect.

Sequence of Cytochrome P450 2D6 (Homo sapiens) (P10635 whole entry, looked up): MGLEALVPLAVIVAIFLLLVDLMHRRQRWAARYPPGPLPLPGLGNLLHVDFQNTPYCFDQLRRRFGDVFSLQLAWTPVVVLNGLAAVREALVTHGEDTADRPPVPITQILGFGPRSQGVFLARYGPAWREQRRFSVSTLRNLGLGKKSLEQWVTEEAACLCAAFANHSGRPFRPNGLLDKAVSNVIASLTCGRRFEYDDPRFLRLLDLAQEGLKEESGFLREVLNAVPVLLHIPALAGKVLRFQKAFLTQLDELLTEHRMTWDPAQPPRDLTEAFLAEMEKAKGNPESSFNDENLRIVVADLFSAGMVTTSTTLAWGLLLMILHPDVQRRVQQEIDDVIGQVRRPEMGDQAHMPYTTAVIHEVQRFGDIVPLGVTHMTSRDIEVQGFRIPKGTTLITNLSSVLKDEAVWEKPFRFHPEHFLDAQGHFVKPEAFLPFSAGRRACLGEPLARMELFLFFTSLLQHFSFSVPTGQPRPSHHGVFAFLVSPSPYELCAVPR
Sequence of Cytochrome P450 1A2 (Homo sapiens) (P05177 whole entry, looked up): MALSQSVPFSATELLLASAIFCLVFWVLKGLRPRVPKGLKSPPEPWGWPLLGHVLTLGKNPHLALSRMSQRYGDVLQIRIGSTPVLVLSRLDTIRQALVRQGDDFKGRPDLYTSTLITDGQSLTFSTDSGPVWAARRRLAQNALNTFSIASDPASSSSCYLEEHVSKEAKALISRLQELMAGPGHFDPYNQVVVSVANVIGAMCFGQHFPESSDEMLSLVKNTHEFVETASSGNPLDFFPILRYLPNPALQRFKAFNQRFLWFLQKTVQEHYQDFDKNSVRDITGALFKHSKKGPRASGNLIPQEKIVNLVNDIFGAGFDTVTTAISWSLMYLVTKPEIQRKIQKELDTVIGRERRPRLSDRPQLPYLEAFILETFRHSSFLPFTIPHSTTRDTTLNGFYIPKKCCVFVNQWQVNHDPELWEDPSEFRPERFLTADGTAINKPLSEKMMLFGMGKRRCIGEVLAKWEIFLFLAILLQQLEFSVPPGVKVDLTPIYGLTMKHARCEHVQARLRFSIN
Sequence of Cytochrome P450 2C19 (Homo sapiens) (P33261 whole entry, looked up): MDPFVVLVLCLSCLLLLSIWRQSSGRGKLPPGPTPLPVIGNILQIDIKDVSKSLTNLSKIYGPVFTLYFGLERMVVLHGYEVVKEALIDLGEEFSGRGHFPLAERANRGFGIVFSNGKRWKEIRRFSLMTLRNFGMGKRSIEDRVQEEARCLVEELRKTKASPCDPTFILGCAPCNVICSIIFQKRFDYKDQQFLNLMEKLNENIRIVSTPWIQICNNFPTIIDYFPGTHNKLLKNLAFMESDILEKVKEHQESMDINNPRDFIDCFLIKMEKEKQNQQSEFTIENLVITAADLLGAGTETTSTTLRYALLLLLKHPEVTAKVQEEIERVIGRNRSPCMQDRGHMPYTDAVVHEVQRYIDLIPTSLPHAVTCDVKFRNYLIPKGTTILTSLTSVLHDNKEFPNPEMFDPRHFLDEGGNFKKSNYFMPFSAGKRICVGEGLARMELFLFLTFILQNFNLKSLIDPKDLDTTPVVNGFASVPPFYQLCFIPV
Sequence of Cytochrome P450 3A4 (Homo sapiens) (P08684 whole entry, looked up): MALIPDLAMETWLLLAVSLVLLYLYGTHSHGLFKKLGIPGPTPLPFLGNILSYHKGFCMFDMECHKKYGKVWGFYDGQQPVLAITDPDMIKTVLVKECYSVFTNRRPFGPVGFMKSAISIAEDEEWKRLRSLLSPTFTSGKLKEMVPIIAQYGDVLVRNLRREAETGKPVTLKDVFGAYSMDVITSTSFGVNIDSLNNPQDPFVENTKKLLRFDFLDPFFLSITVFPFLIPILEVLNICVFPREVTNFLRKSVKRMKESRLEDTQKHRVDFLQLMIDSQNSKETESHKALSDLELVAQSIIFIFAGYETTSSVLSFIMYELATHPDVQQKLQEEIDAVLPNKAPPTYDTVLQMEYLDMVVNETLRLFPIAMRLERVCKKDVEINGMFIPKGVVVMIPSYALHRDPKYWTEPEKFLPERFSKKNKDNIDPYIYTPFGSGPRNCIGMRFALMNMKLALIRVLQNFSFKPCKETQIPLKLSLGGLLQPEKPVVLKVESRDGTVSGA
Sequence of Nuclear receptor subfamily 1 group I member 2 (Homo sapiens) (O75469 whole entry, looked up): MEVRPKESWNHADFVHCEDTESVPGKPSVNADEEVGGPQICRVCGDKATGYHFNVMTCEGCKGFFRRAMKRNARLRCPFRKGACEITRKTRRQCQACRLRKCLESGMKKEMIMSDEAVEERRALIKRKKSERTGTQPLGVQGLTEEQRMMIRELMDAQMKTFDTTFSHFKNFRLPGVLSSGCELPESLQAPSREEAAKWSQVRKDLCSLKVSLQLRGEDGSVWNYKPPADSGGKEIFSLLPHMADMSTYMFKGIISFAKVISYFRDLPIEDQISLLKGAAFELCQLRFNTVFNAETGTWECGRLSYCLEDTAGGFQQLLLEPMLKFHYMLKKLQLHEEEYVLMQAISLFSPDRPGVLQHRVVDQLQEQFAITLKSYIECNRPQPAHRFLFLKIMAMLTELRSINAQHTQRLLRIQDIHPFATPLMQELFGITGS
Sequence of Cytochrome P450 2C9 (Homo sapiens) (P11712 whole entry, looked up): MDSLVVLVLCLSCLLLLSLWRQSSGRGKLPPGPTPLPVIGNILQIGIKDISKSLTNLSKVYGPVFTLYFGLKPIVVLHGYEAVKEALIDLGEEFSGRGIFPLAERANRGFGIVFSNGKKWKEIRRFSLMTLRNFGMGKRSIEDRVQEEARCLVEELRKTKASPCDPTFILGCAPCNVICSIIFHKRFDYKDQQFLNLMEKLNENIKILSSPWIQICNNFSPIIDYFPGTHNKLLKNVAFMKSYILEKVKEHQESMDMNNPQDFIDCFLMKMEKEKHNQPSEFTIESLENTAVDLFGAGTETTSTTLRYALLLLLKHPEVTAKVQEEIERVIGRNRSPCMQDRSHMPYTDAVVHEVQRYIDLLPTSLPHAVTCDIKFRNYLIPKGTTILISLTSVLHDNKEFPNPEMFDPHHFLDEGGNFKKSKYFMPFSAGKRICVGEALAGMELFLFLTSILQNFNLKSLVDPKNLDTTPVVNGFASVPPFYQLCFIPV
Sequence of Voltage-gated inwardly rectifying potassium channel KCNH2 (Homo sapiens) (Q12809 whole entry, looked up): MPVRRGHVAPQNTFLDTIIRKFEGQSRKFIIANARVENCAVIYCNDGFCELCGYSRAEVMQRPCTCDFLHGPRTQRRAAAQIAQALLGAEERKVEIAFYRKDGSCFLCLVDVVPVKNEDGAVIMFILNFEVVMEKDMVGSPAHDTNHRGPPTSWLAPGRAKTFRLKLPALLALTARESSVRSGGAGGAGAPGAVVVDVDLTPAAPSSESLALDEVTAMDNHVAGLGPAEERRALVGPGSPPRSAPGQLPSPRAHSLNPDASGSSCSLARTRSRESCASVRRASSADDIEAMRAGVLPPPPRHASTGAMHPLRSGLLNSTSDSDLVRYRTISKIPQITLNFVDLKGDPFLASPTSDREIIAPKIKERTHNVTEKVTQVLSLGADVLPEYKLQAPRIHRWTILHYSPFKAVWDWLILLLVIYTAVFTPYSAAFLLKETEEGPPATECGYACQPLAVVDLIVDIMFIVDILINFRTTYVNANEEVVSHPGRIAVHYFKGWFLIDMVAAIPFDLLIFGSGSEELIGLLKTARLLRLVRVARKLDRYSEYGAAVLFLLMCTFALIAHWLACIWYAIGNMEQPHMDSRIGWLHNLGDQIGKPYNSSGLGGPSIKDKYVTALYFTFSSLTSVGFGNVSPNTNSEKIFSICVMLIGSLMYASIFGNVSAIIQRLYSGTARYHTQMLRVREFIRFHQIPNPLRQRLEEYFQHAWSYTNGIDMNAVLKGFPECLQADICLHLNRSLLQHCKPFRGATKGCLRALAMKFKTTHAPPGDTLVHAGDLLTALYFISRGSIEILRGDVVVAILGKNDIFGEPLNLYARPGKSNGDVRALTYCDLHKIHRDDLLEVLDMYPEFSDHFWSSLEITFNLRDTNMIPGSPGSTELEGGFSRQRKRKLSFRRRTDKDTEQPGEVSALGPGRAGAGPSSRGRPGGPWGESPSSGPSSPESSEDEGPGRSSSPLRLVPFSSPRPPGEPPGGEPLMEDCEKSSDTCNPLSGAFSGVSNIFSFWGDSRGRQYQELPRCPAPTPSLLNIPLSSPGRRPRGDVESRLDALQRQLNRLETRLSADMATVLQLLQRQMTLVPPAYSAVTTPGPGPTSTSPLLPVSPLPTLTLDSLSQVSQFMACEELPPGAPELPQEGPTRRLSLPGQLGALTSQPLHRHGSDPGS
Sequence of Acetylcholinesterase (Homo sapiens) (P22303 whole entry, looked up): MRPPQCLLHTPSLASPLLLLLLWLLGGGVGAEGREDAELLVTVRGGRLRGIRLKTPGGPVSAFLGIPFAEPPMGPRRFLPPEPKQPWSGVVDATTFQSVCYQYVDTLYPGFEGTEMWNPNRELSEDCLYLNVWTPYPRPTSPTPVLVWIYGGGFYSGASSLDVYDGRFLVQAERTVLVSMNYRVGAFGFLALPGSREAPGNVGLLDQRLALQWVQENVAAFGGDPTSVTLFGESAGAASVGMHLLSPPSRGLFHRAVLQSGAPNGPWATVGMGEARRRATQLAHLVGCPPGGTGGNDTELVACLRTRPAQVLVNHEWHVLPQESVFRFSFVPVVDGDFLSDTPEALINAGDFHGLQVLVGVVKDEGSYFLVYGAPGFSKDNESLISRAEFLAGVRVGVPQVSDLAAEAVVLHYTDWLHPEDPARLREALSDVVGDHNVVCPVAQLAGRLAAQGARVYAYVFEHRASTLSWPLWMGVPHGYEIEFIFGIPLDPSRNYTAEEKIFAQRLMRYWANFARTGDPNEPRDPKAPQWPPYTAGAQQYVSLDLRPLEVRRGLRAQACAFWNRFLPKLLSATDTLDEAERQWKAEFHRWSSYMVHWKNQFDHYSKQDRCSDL

Regarding `O=C(N[C@H]1N=C(c2ccccc2F)c2cccc3c2N(CC3)C1=O)c1cc2ccccc2[nH]1`, the Potency result in experiment [1], in [2], in experiment [3], in experiment [4], in experiment [6] and in [7] was “inactive” each time. Also, the Potency entry in experiment [8], in experiment [9], in [10], in experiment [11], in experiment [13] and in [15] was “inactive” throughout. Also, the results for the Potency in [5], in [12] and in experiment [14] were 18.8 µM (active), 7.76 µM (active) and 7.56 µM (active), respectively.

For `CC(=O)[O-].CC(=O)[O-].O.O.O.[Pb+2]`, the Potency result in experiment [1], in [2], in experiment [3], in experiment [4] and in experiment [14] was “inactive” throughout.

On to `COc1ccc(Cc2nccc3cc(OC)c(OC)cc23)cc1OC`, for which the Potency result in experiment [1], in experiment [3], in [17], in experiment [18], in experiment [13] and in experiment [14] was “inactive” throughout. The Potency in experiment [2] was 13.3 µM (active); in experiment [5], 16.8 µM (active). The max activation in experiment [16] was -16.6%.

Turning to `COC(=O)/C=C(\C)OP(=O)(OC)OC`, the Potency result in experiment [1], in experiment [2], in experiment [3], in experiment [4], in experiment [5] and in [12] was “inactive” in each case. Further, the Potency entry in experiment [13] and in [15] was “inactive” in each case. For the same compound, the Potency in experiment [6] was 2.24 µM (active); in [7] it was 3.56 µM (active); in [8] it was 1 µM (active); in [9], 17.8 µM (active); in [10], 31.7 µM (active); in experiment [11], 71 µM (active).

In the case of `CC(C)C(Nc1ccc(C(F)(F)F)cc1Cl)C(=O)OC(C#N)c1cccc(Oc2ccccc2)c1` (stereo not given), the Potency entry in experiment [1], in experiment [2], in experiment [3], in [6], in [7] and in experiment [8] was “inactive” in each case. The Potency entry in experiment [9] and in experiment [14] was “inactive” each time. The Potency in [5] was 13.8 µM (active); in experiment [11] it was 9.01 µM (active); in experiment [12] it was 6.38 µM (active).

Turning to `NC1CCC(CC2CCC(N)CC2)CC1` (stereo not given), the Potency entry in experiment [1], in [2], in [3], in [4], in experiment [5] and in experiment [6] was “inactive” in each case. Moreover, the Potency result in experiment [7], in experiment [8], in experiment [9], in [11], in [13] and in experiment [14] was “inactive” throughout. Moreover, the Potency in [10] is 35 µM (active).

As to `CN(C)CCc1c[nH]c2ccccc12`, the Potency entry in experiment [1], in [2], in experiment [3], in experiment [4], in [5] and in experiment [7] was “inactive” throughout. In addition, the Potency result in experiment [8], in [9], in experiment [11], in [12], in experiment [13] and in experiment [14] was “inactive” each time. For the same compound, the Potency in experiment [10] was 39.6 µM (active).

Turning to `c1ccc(Nc2ccc(Nc3ccccc3)cc2)cc1`, the Potency result in [1], in experiment [3], in experiment [4], in [6], in experiment [7] and in experiment [8] was “inactive” throughout. Moreover, the Potency entry in experiment [9] is “inactive”. Also, the Potency in [2] was 48.4 µM (active); in [5], 24.2 µM (active); in experiment [10] it was 39.8 µM (active); in experiment [11] it was 12.6 µM (active); in experiment [12] it was 11.2 µM (active); in experiment [13], 31.6 µM (active). The Potency in experiment [14] was 38.7 µM (active); in [15] it was 39.8 µM (active).
